Where “and” joins values, the source holds several entries; their conditions need not be identical. Equal entries are not always repeated. Records with an inconclusive call do not appear. Calls of active or inactive are those of the source.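 The calls were made as follows, unless noted: active = normalized viability below 100% at a tested concentration; inactive = the rest.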
How the values were obtained:
[1] = drug combination growth inhibition, ovarian cancer – cell-based, oncology-focused library, rucaparib conditional, profiling panel (AID 1508598); details: patient-derived ovarian cancer cells, CellTiter-Glo viability, 144 h, stronger effect = lower value
[2] = viability loss in pontine glioma line – cell-based, SU-DIPG-XVII, MIPE5.0, CellTiter-Glo, qHTS, dose response (AID 1347060; cut-off not given, nearly all actives have AC50 up to about 26 µM;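 as to AC50: cells exposed to compound for 48 hours before viability readout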); details: CellTiter-Glo ATP luminescence
[3] = viability loss in pontine glioma line – cell-based, JHH-DIPG-1, MIPE4.0, CellTiter-Glo, qHTS, dose response (AID 1347062; cut-off not given, nearly all actives have AC50 up to about 27 µM); details: JHH-DIPG-1 viability, CellTiter-Glo ATP luminescence
[4] = viability loss in pontine glioma line – cell-based, SU-DIPG-XXV, MIPE5.0, CellTiter-Glo, qHTS, dose response (AID 1347065; cut-off not given, nearly all actives have AC50 up to about 26 µM;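 also: cells exposed to compound for 48 hours before ATP readout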); details: CellTiter-Glo ATP luminescence
[5] = growth inhibition of DIPG cells – cell-based, MIPE5.0 library, qHTS (AID 1347068; cut-off not given, nearly all actives have IC50 up to about 30 µM;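 as to IC50: cells exposed to compound for 48 hours before viability readout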); details: SU-DIPG-XXV viability
[6] = viability loss with induced miR-34 in A549 – imaging, A549 dox-inducible miR-34, nuclei and caspase counts, primary screen (AID 1347080;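 active = compounds whose cell count with miR-34 switched on is under 0.7 times the count with it off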); details: A549 miR-34 inducible, Hoechst nuclei count, 48 h
[7] = compounds altering HSF1 focus formation in cells – imaging, Selleck Cancer Library (AID 1347162; in the data active = plate-normalised HSF1 focus index below about 0.46); details: human cells, HSF1 nuclear foci imaging, at 10 µM; SSMD: measured here: HSF1 foci SSMD mean; cell count: measured here: cell number; plate-normalised HSF1 focus index: stronger effect = lower value
[8] = MELAS cybrid and Rieske KO viability enhancers – cell-based, MELAS cybrids, Rieske KO mouse fibroblasts, CellTiter-Glo, primary screen (AID 1508586;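 active = mean z-score across replicates of 1.96 or higher in either the MELAS or the Rieske mutant cell line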;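 also: z relative to plate mean and SD of compound and empty wells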); details: low glucose
[9] = viability loss in pontine glioma line – cell-based, SU-DIPG-IV, MIPE4.0, CellTiter-Glo, qHTS, dose response (AID 1347063; cut-off not given, nearly all actives have AC50 up to about 30 µM;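 also: compound exposure lasted 48 hours before the viability readout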); details: CellTiter-Glo ATP luminescence
[10] = viability loss in pontine glioma line – cell-based, SU-DIPG-XIII, MIPE5.0, CellTiter-Glo, qHTS, dose response (AID 1347064; cut-off not given, nearly all actives have AC50 up to about 23 µM;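 as to AC50: cells exposed to compound for 48 hours before the viability read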); details: CellTiter-Glo ATP luminescence
[11] = JHH-DIPG-1 glioma cell viability, MIPE5.0 library, CellTiter-Glo luminescence, qHTS (AID 1347067; cut-off not given, nearly all actives have AC50 up to about 26 µM;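 also: cells exposed to compound for 48 hours before readout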); details: JHH-DIPG-1 glioma viability, CellTiter-Glo ATP luminescence
[12] = growth inhibition of DIPG cells – cell-based, MIPE4.0 library, CellTiter-Glo luminescence, qHTS (AID 1347066; cut-off not given, nearly all actives have AC50 up to about 30 µM;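 also: cells exposed to compound for 48 hours before readout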); details: SU-DIPG-VI viability, CellTiter-Glo ATP luminescence
[13] = P. berghei load reduction in hepatocytes – cell-based, HepG2, luciferase luminescence, HepG2 viability, primary screen (AID 624349; in the data active = parasite load remaining mostly below about 12%, no sharp cut-off; inactive = mostly above about 10%;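 also: 100% = mean of DMSO negative control wells on the same plate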); details: P. berghei liver stage in HepG2, luciferase luminescence, concentration not given here; parasite load remaining: stronger effect = lower value; viability: measured here: HepG2 viability without parasites
[14] = at 0.313 µM, OCI-C5x cells, without rucaparib
[15] = at 0.313 µM, OCI-P5x cells, with rucaparib 20 µM, 100% = cells with rucaparib alone
[16] = at 0.313 µM, OCI-P5x cells, without rucaparib
[17] = at 1.25 µM, OCI-C5x cells, with rucaparib 10 µM, 100% = cells with rucaparib alone
[18] = at 1.25 µM, OCI-C5x cells, without rucaparib
[19] = at 1.25 µM, OCI-P5x cells, with rucaparib 20 µM, 100% = cells with rucaparib alone
[20] = at 1.25 µM, OCI-P5x cells, without rucaparib
[21] = at 5 µM, OCI-C5x cells, with rucaparib 10 µM, 100% = cells with rucaparib alone
[22] = at 5 µM, OCI-C5x cells, without rucaparib
[23] = at 5 µM, OCI-P5x cells, with rucaparib 20 µM, 100% = cells with rucaparib alone
[24] = at 5 µM, OCI-P5x cells, without rucaparib
[25] = stronger effect = lower value, cell number ratio, induced over uninduced
[26] = measured here: relative caspase fold change +Dox/-Dox
[27] = measured here: total cells with miR-34 induction, stronger effect = lower value
[28] = measured here: total cells without miR-34 induction
[29] = MELAS cybrid survival, CellTiter-Glo 48 h, stronger effect = higher value
[30] = Rieske KO mouse fibroblast survival, CellTiter-Glo 72 h

COc1ccc(-c2ccc3c(N4CCOCC4)nc(N4C[C@@H](C)O[C@@H](C)C4)nc3n2)cc1CO
viability [1, 14]: 127% (inactive) | viability [1, 15]: 95.5% (active) | viability [1, 16]: 106% (inactive) | viability [1, 17]: 120% (inactive) | viability [1, 18]: 124% (inactive) | viability [1, 19]: 78.8% (active) | viability [1, 20]: 91.3% (active) | viability [1, 21]: 133% (inactive) | viability [1, 22]: 106% (inactive) | viability [1, 23]: 48% (active) | viability [1, 24]: 99.4% (active)

CC1(C)CNc2cc(NC(=O)c3cccnc3NCc3ccncc3)ccc21
AC50 [2]: 20.9 µM (active) | outcome [3]: inactive | AC50 [4]: 16.6 µM (active) | outcome [5]: inactive | fold change [6, 25]: 0.978 (inactive) | fold change [6, 26]: 0.926 | cell count [6, 27]: 7470 | cell count [6, 28]: 7630 | SSMD [7]: 2.51 | cell count [7]: 7450 | plate-normalised HSF1 focus index [7]: 1.16 (inactive) | z-score [8, 29]: -0.604 (inactive) | z-score [8, 30]: 0.896 | viability ([1]; at 0.000305 µM, OCI-C5x cells, with rucaparib 10 µM, 100% = cells with rucaparib alone): 121% (inactive) | viability ([1]; at 0.000305 µM, OCI-C5x cells, without rucaparib): 126% (inactive) | viability ([1]; at 0.000305 µM, OCI-P5x cells, with rucaparib 20 µM, 100% = cells with rucaparib alone): 128% (inactive) | viability ([1]; at 0.000305 µM, OCI-P5x cells, without rucaparib): 103% (inactive) | viability ([1]; at 0.00122 µM, OCI-C5x cells, with rucaparib 10 µM, 100% = cells with rucaparib alone): 114% (inactive) | viability ([1]; at 0.00122 µM, OCI-C5x cells, without rucaparib): 128% (inactive) | viability ([1]; at 0.00122 µM, OCI-P5x cells, with rucaparib 20 µM, 100% = cells with rucaparib alone): 134% (inactive) | viability ([1]; at 0.00122 µM, OCI-P5x cells, without rucaparib): 102% (inactive) | viability ([1]; at 0.00488 µM, OCI-C5x cells, with rucaparib 10 µM, 100% = cells with rucaparib alone): 112% (inactive) | viability ([1]; at 0.00488 µM, OCI-C5x cells, without rucaparib): 122% (inactive) | viability ([1]; at 0.00488 µM, OCI-P5x cells, with rucaparib 20 µM, 100% = cells with rucaparib alone): 135% (inactive) | viability ([1]; at 0.00488 µM, OCI-P5x cells, without rucaparib): 104% (inactive) | viability ([1]; at 0.0195 µM, OCI-C5x cells, with rucaparib 10 µM, 100% = cells with rucaparib alone): 121% (inactive) | viability ([1]; at 0.0195 µM, OCI-C5x cells, without rucaparib): 128% (inactive) | viability ([1]; at 0.0195 µM, OCI-P5x cells, with rucaparib 20 µM, 100% = cells with rucaparib alone): 140% (inactive) | viability ([1]; at 0.0195 µM, OCI-P5x cells, without rucaparib): 105% (inactive) | viability ([1]; at 0.0781 µM, OCI-C5x cells, with rucaparib 10 µM, 100% = cells with rucaparib alone): 119% (inactive) | viability ([1]; at 0.0781 µM, OCI-C5x cells, without rucaparib): 141% (inactive) | viability ([1]; at 0.0781 µM, OCI-P5x cells, with rucaparib 20 µM, 100% = cells with rucaparib alone): 138% (inactive) | viability ([1]; at 0.0781 µM, OCI-P5x cells, without rucaparib): 108% (inactive) | viability ([1]; at 0.313 µM, OCI-C5x cells, with rucaparib 10 µM, 100% = cells with rucaparib alone): 122% (inactive) | viability [1, 14]: 126% (inactive) | viability [1, 15]: 142% (inactive) | viability [1, 16]: 107% (inactive) | viability [1, 17]: 135% (inactive) | viability [1, 18]: 146% (inactive) | viability [1, 19]: 145% (inactive) | viability [1, 20]: 98.9% (active) | viability [1, 21]: 137% (inactive) | viability [1, 22]: 148% (inactive) | viability [1, 23]: 131% (inactive) | viability [1, 24]: 94.6% (active)

CC1=C[C@@H]2[C@H]([C@@H](O)C[C@@]3(C)[C@H]2C[C@@H](C)[C@]3(O)C(=O)CO)[C@@]2(C)Cc3cnn(-c4ccccc4)c3C=C12
AC50 [2]: 5.25 µM (active) | AC50 [9]: 3.72 µM (active) | AC50 [10]: 9.34 µM (active) | AC50 [4]: 7.42 µM (active) | AC50 [11]: 11.8 µM (active) | IC50 [5]: 16.6 µM (active)

COc1cc(C)c(Sc2cnc(NC(=O)c3ccc(CNC(C)C(C)C)cc3)s2)cc1C(=O)N1CCN(C(C)=O)CC1 (stereo not given)
AC50 [2]: 14.8 µM (active) | AC50 [9]: 18.7 µM (active) | AC50 [10]: 8.33 µM (active) | AC50 [4]: 10.5 µM (active) | AC50 [12]: 14.8 µM (active) | AC50 [11]: 16.6 µM (active) | IC50 [5]: 14.8 µM (active)

CC(=O)O/N=C1/C(c2c(O)[nH]c3cc(Br)ccc23)=Nc2ccccc21
AC50 [2]: 8.33 µM (active) | AC50 [9]: 1.48 µM (active) | AC50 [10]: 20.9 µM (active) | AC50 [4]: 7.42 µM (active) | AC50 [11]: 29.5 µM (active) | IC50 [5]: 9.34 µM (active)

N#Cc1ccc(COC[C@H]2O[C@@H](n3c(NCc4ccc(Cl)c(Cl)c4)nc4c(N)ncnc43)[C@H](O)[C@@H]2O)cc1
AC50 [2]: 14.8 µM (active) | AC50 [9]: 2.35 µM (active) | AC50 [4]: 18.6 µM (active) | outcome [12]: inactive | AC50 [11]: 18.6 µM (active)

CC[C@@H]([C@H](C)O)n1ncn(-c2ccc(N3CCN(c4ccc(OCC5CO[C@@](Cn6cncn6)(c6ccc(F)cc6F)C5)cc4)CC3)cc2)c1=O (stereo not given in full)
AC50 [2]: 18.6 µM (active) | AC50 [9]: 14.8 µM (active) | outcome [12]: inactive

CN1c2ccccc2C(=O)N2CCc3c([nH]c4ccccc34)C21 (stereo not given)
AC50 [2]: 2.95 µM (active) | outcome [9]: inactive | AC50 [4]: 2.35 µM (active) | outcome [12]: inactive | AC50 [11]: 5.25 µM (active)

O=C(Nc1nc2cccc(-c3ccc(CN4CCS(=O)(=O)CC4)cc3)n2n1)C1CC1
AC50 [2]: 14.8 µM (active) | AC50 [9]: 29.6 µM (active) | AC50 [4]: 9.34 µM (active) | fold change [6, 25]: 0.924 (inactive) | fold change [6, 26]: 0.426 | cell count [6, 27]: 6290 | cell count [6, 28]: 6810 | z-score [8, 29]: -0.57 (inactive) | z-score [8, 30]: -1.33

COc1cc2ncnc(Nc3cccc(Cl)c3)c2cc1OC
parasite load remaining [13]: 63.9% (inactive) | viability [13]: 78.3% | AC50 [2]: 13.2 µM (active) | AC50 [9]: 18.7 µM (active) | AC50 [4]: 20.9 µM (active) | fold change [6, 25]: 1.29 (inactive) and 1.02 (inactive) and 0.9 (inactive) | fold change [6, 26]: 0.693 and 0.941 and 0.779 | cell count [6, 27]: 2650 and 1830 and 6990 | cell count [6, 28]: 2060 and 1800 and 7760 | z-score [8, 29]: -0.433 (inactive) | z-score [8, 30]: 0.126

O=C1[C@H](Cc2ccc(O)cc2)N2C(=O)CCN(C(=O)NCc3ccccc3)[C@H]2CN1Cc1cccc2ccccc12
AC50 [2]: 4.17 µM (active) | AC50 [9]: 3.72 µM (active) | AC50 [4]: 3.32 µM (active) | SSMD [7]: 1.66 | cell count [7]: 6950 | plate-normalised HSF1 focus index [7]: 1.09 (inactive)

CC(C)n1ncnc1-c1cn2c(n1)-c1ccc(O[C@@H](C)C(N)=O)cc1OCC2
AC50 [2]: 1.32 µM (active) | AC50 [10]: 1.05 µM (active) | AC50 [4]: 0.59 µM (active)

CNc1nc(Nc2ccc(C(=O)N3CCOCC3)cc2OC)ncc1Cl
outcome [2]: inactive | outcome [9]: inactive | outcome [10]: inactive | outcome [12]: inactive | outcome [5]: inactive

Nc1cccc(-c2cc3c(Oc4cccc(O)c4)ncnc3[nH]2)c1
parasite load remaining [13]: 28.2% (inactive) | viability [13]: 64.3% | AC50 [2]: 1.66 µM (active) | AC50 [9]: 11.8 µM (active) | AC50 [10]: 4.68 µM (active) | AC50 [4]: 5.25 µM (active) | IC50 [5]: 8.33 µM (active) | fold change [6, 25]: 1.45 (inactive) | fold change [6, 26]: 0.507 | cell count [6, 27]: 1790 | cell count [6, 28]: 1240 | z-score [8, 29]: 0.0499 (inactive) | z-score [8, 30]: -2.88

CNc1nccc(-c2cccnc2Oc2cc(C(=O)Nc3cccc(C(F)(F)F)c3)ccc2C)n1
AC50 [2]: 3.72 µM (active) | AC50 [9]: 13.2 µM (active) | AC50 [10]: 5.9 µM (active) | AC50 [4]: 5.9 µM (active) | IC50 [5]: 13.2 µM (active)

Source: PubChem BioAssay
